PolyA inhibitor = polyadenylation inhibitors in yeast reporter cells, primary screen, luminescence, S. cerevisiae; S. cerevisiae SKY197-pL101 polyadenylation reporter, beta-gal luminescence; efflux-impaired pdr1/pdr3 knockout yeast; score 100 = 6 SD above DMSO; activity score, % at 12 µM; 300,000 compounds, 0.02% hits;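 active = lowest replicate activity score at least 50, where 100 means six control SD above control mean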;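 note: yeast exposed to compound for 9 h at 30 °C; higher score means more reporter readthrough which indicates perturbed polyadenylation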
MOR-DOR ag = agonists of OPRM1-OPRD1 heterodimerization, primary screen, cell-based, luminescence; Mu-type opioid receptor (Homo sapiens) + Delta-type opioid receptor (Homo sapiens), …; cells; activation, % at 9.3 µM; 340,000 compounds, 0.3% hits; AID 504326, 2011; in the data active = activation above about 18%;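 note: 0% = vehicle-treated cells and 100% = reference agonist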
Target sequence (P35372 whole entry, looked up): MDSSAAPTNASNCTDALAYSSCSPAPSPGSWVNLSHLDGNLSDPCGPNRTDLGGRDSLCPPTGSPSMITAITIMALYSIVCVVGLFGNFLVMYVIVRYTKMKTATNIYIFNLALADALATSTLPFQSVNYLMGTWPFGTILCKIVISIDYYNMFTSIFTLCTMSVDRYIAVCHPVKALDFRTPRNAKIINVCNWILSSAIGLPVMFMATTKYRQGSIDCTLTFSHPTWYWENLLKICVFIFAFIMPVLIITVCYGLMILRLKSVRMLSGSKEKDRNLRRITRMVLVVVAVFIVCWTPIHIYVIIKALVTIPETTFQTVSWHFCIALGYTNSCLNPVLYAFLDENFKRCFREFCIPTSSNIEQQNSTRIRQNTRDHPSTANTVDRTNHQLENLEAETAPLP
Target sequence (P41143 whole entry, looked up): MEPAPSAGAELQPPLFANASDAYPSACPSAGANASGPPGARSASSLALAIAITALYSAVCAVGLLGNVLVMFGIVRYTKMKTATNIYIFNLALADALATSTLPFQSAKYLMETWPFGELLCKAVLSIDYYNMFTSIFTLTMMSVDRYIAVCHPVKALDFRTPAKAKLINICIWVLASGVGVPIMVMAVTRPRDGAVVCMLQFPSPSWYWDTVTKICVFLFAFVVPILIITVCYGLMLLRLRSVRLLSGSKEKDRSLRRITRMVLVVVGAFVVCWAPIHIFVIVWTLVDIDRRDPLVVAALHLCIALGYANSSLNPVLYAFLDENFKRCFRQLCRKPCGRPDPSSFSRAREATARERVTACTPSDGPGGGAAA
NALP1 inh = NALP1 inflammasome inhibitors in reconstituted yeast, colorimetric, S. cerevisiae, triplicate retest; S. cerevisiae NALP1/ASC/caspase-1 growth, X-gal OD620, 72 h; inhibition, % at 10 µM; 280,000 compounds, 0.61% hits; AID 2071, 2009; in the data active = inhibition mostly above about 24%, no sharp cut-off; inactive = mostly below about 32%
HTR5A inv ctr = HTR5A inverse agonists in luminescence cell assay, primary screen, counter-screen for OPRM1-OPRD1 heterodimer inverse agonist project, full-deck HTS. 5-hydroxytryptamine receptor 5A (Homo sapiens), P47898. HTR5A cell line, inverse agonism. inhibition, % at 9.3 µM. 340,000 compounds, 0.083% hits; in the data active = inhibition mostly above about 23%, no sharp cut-off; inactive = mostly below about 18%;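 note: 0% = cells with DMSO and 100% = no-cell wells with DMSO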
MOR-DOR inv ag = inverse agonists of MOR-DOR heterodimerization, primary screen, cell-based, luminescence. Mu-type opioid receptor (Homo sapiens) + Delta-type opioid receptor (Homo sapiens), …. cell-based MOR-DOR heterodimer luminescence, inverse agonism. inhibition, % at 9.3 µM. 340,000 compounds, 0.21% hits; in the data active = inhibition above about 22%, passing the limit was not always enough;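 note: 0% = cells with DMSO and 100% = wells without cells with DMSO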
HTR5A ag ctr = HTR5A agonists in luminescence cell assay, primary screen, counter-screen for OPRM1-OPRD1 heterodimer agonist project, full-deck HTS | 5-hydroxytryptamine receptor 5A (Homo sapiens), P47898 | cell-based | activation, % at 9.3 µM | 340,000 compounds, 0.61% hits; in the data active = activation mostly above about 9.5%, no sharp cut-off; inactive = mostly below about 7.6%;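 note: 0% = cells with vehicle only and 100% = reference agonist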
An asterisk follows results filed as active. Compounds with a hit are over-represented: about 1.6% of the library has one in this group of screens.

Screening CCS(=O)(=O)c1nc(S(=O)(=O)c2ccc(Cl)cc2)c(N2CCC(C(N)=O)CC2)s1 returned PolyA inhibitor 17, MOR-DOR ag 0, NALP1 inh -6, HTR5A inv ctr -17, MOR-DOR inv ag -1 and HTR5A ag ctr 1.
COc1ccc(C2=NO[C@@](CC(=O)O)(C(=O)Nc3ccc4c(c3)OCCO4)C2)cc1 was read as PolyA inhibitor -7, MOR-DOR ag 0, NALP1 inh 29, HTR5A inv ctr -18, MOR-DOR inv ag 1 and HTR5A ag ctr 5.
`CC1CC(=O)C(C(C2=C(O)CC(C)CC2=O)c2ccccc2)=C(O)C1` (stereo unspecified) gave MOR-DOR ag 0, HTR5A inv ctr -38, MOR-DOR inv ag -1 and HTR5A ag ctr 9.3*.
For COc1ccc(S(=O)(=O)NNC(=O)c2ccccc2-n2cccc2)cc1 the results were PolyA inhibitor 17, MOR-DOR ag 0, NALP1 inh 36*, HTR5A inv ctr -5, MOR-DOR inv ag 1 and HTR5A ag ctr -3.
O=C1Nc2ccccc2C1=Nc1ccc(Cl)cc1 was read as PolyA inhibitor 9, MOR-DOR ag -14, NALP1 inh 7, HTR5A inv ctr 14, MOR-DOR inv ag 64* and HTR5A ag ctr -4.
Screening CC(=O)c1c(N2CCCC2)nc(=S)n(-c2ccccc2)c1C returned PolyA inhibitor 0, MOR-DOR ag -3, NALP1 inh 38*, HTR5A inv ctr 11, MOR-DOR inv ag 18 and HTR5A ag ctr -4.
`CN(C)c1ncc(CN2CCC(C(=O)Nc3ccc(-n4cccn4)cc3)CC2)s1` gave PolyA inhibitor -11, MOR-DOR ag -2, NALP1 inh 4, HTR5A inv ctr 15, MOR-DOR inv ag 5 and HTR5A ag ctr 0.
COc1ccc(CNc2nc(SCc3cc(=O)n4cc(Cl)ccc4n3)nc3ccccc23)cc1 was read as PolyA inhibitor -9, MOR-DOR ag -1, NALP1 inh 16, HTR5A inv ctr -14, MOR-DOR inv ag 7 and HTR5A ag ctr 1.
`CCOc1ccc(/C=C2\C(=O)c3ccccc3OC2c2ccccc2)cc1` (stereo unspecified) gave PolyA inhibitor -8, MOR-DOR ag -2, NALP1 inh 28*, HTR5A inv ctr -10, MOR-DOR inv ag 11 and HTR5A ag ctr 4.
Screening NC(=O)c1ccc(NC(=O)COc2ccc(-n3cnnn3)cc2)cc1 returned MOR-DOR ag -2, HTR5A inv ctr -36, MOR-DOR inv ag 9 and HTR5A ag ctr 14.
CC1CN(C(=O)CCNC(=O)c2ccc(Cl)cc2)CC(C)O1 (stereo unspecified) was read as PolyA inhibitor 11, MOR-DOR ag -1, NALP1 inh 0, HTR5A inv ctr -12, MOR-DOR inv ag 8 and HTR5A ag ctr -2.
Screening COCC(C)n1c(COc2ccccc2F)nnc1SCC(=O)Nc1oc(C)c2c(C)n[nH]c(=O)c12 (stereo unspecified) returned PolyA inhibitor -7, MOR-DOR ag -4, HTR5A inv ctr -1, MOR-DOR inv ag 21 and HTR5A ag ctr -1.
For C=CCN(CC=C)S(=O)(=O)c1ccc(NC(=S)NC(=O)/C=C/c2ccccc2)cc1 the results were PolyA inhibitor -14, MOR-DOR ag 1, NALP1 inh 27*, HTR5A inv ctr -23, MOR-DOR inv ag -3 and HTR5A ag ctr 0.
Screening CCCCCCC(=O)N(O)C1CC(=O)N(Cc2ccccc2)C1=O (stereo unspecified) returned MOR-DOR ag 0, NALP1 inh 47*, HTR5A inv ctr 16, MOR-DOR inv ag 2 and HTR5A ag ctr 0.
Screening COc1cc(NC(=O)c2cccc3c2C(=O)N(C2CCCCC2)C3)cc(OC)c1OC returned PolyA inhibitor 12, MOR-DOR ag -1, NALP1 inh 4, HTR5A inv ctr -17, MOR-DOR inv ag 6 and HTR5A ag ctr 11*.
Screening COc1ccccc1N=C(C)C1=C(O)CC(c2ccccc2)CC1=O (stereo unspecified) returned PolyA inhibitor 1, MOR-DOR ag 0, NALP1 inh -5, HTR5A inv ctr -59, MOR-DOR inv ag 1 and HTR5A ag ctr 8.9*.
For COc1cccc(CN(C(=O)c2ccco2)C2CCS(=O)(=O)C2)c1 (stereo unspecified) the results were PolyA inhibitor 2, MOR-DOR ag -2, NALP1 inh 12, HTR5A inv ctr -36, MOR-DOR inv ag 8 and HTR5A ag ctr 13*.
Screening O=C(O)c1cccc(CSc2n[nH]c(-c3ccc(Cl)cc3Cl)n2)c1 returned PolyA inhibitor 6, MOR-DOR ag -2, NALP1 inh 53*, HTR5A inv ctr 4, MOR-DOR inv ag 10 and HTR5A ag ctr 1.
CCCCCCCN(C(=O)CCl)c1cccc(C)c1 was read as PolyA inhibitor -16, MOR-DOR ag 79*, NALP1 inh 26, HTR5A inv ctr -129, MOR-DOR inv ag -426 and HTR5A ag ctr 84*.
For Cc1cc(Br)ccc1NC(=O)CN1C(=S)NC(C)(C)CC1C (stereo unspecified) the results were PolyA inhibitor -3, MOR-DOR ag -2, NALP1 inh 29*, HTR5A inv ctr 2, MOR-DOR inv ag 11 and HTR5A ag ctr -1.
For Cc1ccnc(NC(=O)Nc2ccc(Br)cc2Cl)c1 the results were PolyA inhibitor 4, MOR-DOR ag 0, NALP1 inh 14, HTR5A inv ctr -2, MOR-DOR inv ag 1 and HTR5A ag ctr 1.
For CN1CCN(C2=C(Cl)C(=O)C(c3cnc(N4CCCCC4)s3)=C(Cl)C2=O)CC1 the results were PolyA inhibitor 8, MOR-DOR ag 10, NALP1 inh 72*, HTR5A inv ctr -1, MOR-DOR inv ag -44 and HTR5A ag ctr 0.
`CCOC(=O)/C(=C\c1ccc(OC(F)F)cc1)C1=Nn2c(nnc2-c2ccc(Cl)cc2)SC1` gave PolyA inhibitor -20, MOR-DOR ag 6, NALP1 inh 32, HTR5A inv ctr -19, MOR-DOR inv ag -33 and HTR5A ag ctr 5.
COc1ccc(CNC(=O)COC(=O)C2(C)CC2(Cl)Cl)cc1 (stereo unspecified) was read as MOR-DOR ag -1, HTR5A inv ctr -36, MOR-DOR inv ag 4 and HTR5A ag ctr 13.
CCN(CC(=O)Nc1c(F)cccc1F)C(=O)Cc1csc(-c2ccccc2)n1 was read as PolyA inhibitor -20, MOR-DOR ag -3, HTR5A inv ctr 6, MOR-DOR inv ag 18 and HTR5A ag ctr 5.
COc1cccc(/C=C/C(=O)OCC(=O)NCCCc2ccccc2)c1OC was read as MOR-DOR ag 0, HTR5A inv ctr 7, MOR-DOR inv ag 2 and HTR5A ag ctr -3.
`CCOC(=O)C(=CNc1cc(C(F)(F)F)ccc1N1CCOCC1)C(=O)OCC` gave PolyA inhibitor -7, MOR-DOR ag 5, NALP1 inh -18, HTR5A inv ctr 0, MOR-DOR inv ag -23 and HTR5A ag ctr 0.

Source: PubChem BioAssay
